# According to PubChem BioAssay (NCATS):
# Records with an inconclusive call do not appear. A call without a number means that no potency is given here. Active and inactive are the calls of the source. Calls follow the shape of the dose curve; as a rule, active = well fitted curve in the direction sought with a large enough effect; inconclusive = small, poorly fitted or top-dose-only effect, or another doubt; inactive = no such curve, though single readings can be large; an effect the other way counts as inactive or inconclusive.
# Key:
# [1] = target: N-terminal Xaa-Pro-Lys N-methyltransferase 1 (Homo sapiens) (UniProt Q9BV86); test: qHTS Assay for Inhibitors of N-terminal methyltransferase 1 (NTMT1): LOPAC validation of the NTMT1 SAHH-coupled ThioGlo3 Assay (AID 1347143);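 also: SAH from peptide methylation measured as thiol fluorescence via SAHH coupling and ThioGlo3; nearly all actives have a fitted effect of over 70% in size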; also: potency is read from the fitted curve at half-maximal effect
# In short: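 Recombinant human NTMT1 (125nM) was pre-incubated 1 min at room temperature with compounds over a concentration range, then a mix of 100uM SAM, 10uM SAHH and 15uM ThioGlo3 (concentrations in added reagent) was added. ThioGlo3 fluorescence (ex 340/em 450nm) after 30 min was normalized to the initial reading.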
# [2] = system: Zika virus NS2B-NS3 protease (unlinked); test: Optimization of GU AMC qHTS for Zika virus inhibitors: Unlinked NS2B-NS3 protease assay (AID 1347151); also: nearly all actives have a fitted effect of over 80% in size; also: potency is read from the fitted curve at half-maximal effect
# In short: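 Fluorescence read-out (340 nm ex / 450 nm em) of AMC peptide cleavage, taken immediately and after 15 min at room temperature (~20% conversion). Enzyme was the unlinked NS2B–NS3 complex at 25 nM in Tris pH 8.0 buffer.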
# [3] = system: Zika virus NS2B-NS3 protease; test: Primary screen GU AMC qHTS for Zika virus inhibitors (AID 1347154); also: nearly all actives have a fitted effect of over 70% in size
# In short: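 Unlinked Zika NS2B hydrophilic domain–NS3 protease complex at 25 nM in 10 mM Tris-HCl pH 8.0, 0.01% Tween 20, with an AMC peptide substrate. Fluorescence change (340/450 nm) over 15 min at room temperature, normalized to controls, fitted to 4-parameter Hill.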
# [4] = qHTS of pediatric cancer cell lines to identify multiple opportunities for drug repurposing: Confirmatory screen for BT-37 cells (AID 1347117);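 also: viability measured after 48 h of compound exposure; nearly all actives have a fitted effect of over 55% in size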
# In short: (§1)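 Viability after 48 h compound treatment at 37C, 500-1,000 cells/well, read as ATP luminescence with CellTiter-Glo. Primary screens used 11-point (MIPE, 0.78 nM-46 µM) or 8-point (NPC, 0.59 nM-46 µM) final concentrations; follow-up screens used 11-point dilutions.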
# [5] = qHTS of pediatric cancer cell lines to identify multiple opportunities for drug repurposing: Confirmatory screen for TC32 cells (AID 1347118);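 also: potency is read from the fitted curve at half-maximal effect; cells exposed to compound for 48 h before the read; nearly all actives have a fitted effect of over 65% in size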
# In short: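 TC32 cells, 500-1,000/well in growth medium, compound-treated 48 h at 37 °C; viability from CellTiter-Glo luminescence. Primary screen: MIPE 11-point (0.78 nM–46 µM final), NPC 8-point (0.59 nM–46 µM final); confirmatory at 11-point dilutions.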
# [6] = qHTS of pediatric cancer cell lines to identify multiple opportunities for drug repurposing: Confirmatory screen for MG 63 (6-TG R) cells (AID 1347119); also: nearly all actives have a fitted effect of over 55% in size
# In short: as §1
# [7] = qHTS of pediatric cancer cell lines to identify multiple opportunities for drug repurposing: Confirmatory screen for control Hh wild type fibroblast cells (AID 1347121); also: nearly all actives have a fitted effect of over 70% in size
# In short: as §1
# [8] = qHTS of pediatric cancer cell lines to identify multiple opportunities for drug repurposing: Confirmatory screen for U-2 OS cells (AID 1347122); conditions: outcome: dose series up to 45.9 µM; also: nearly all actives have a fitted effect of over 65% in size
# In short: as §1
# [9] = qHTS of pediatric cancer cell lines to identify multiple opportunities for drug repurposing: Confirmatory screen for Rh41 cells (AID 1347123);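 also: 48 h compound exposure; nearly all actives have a fitted effect of over 60% in size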
# In short: as §1
# [10] = qHTS of pediatric cancer cell lines to identify multiple opportunities for drug repurposing: Confirmatory screen for RD cells (AID 1347124);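 also: cells exposed to compound for 48 h before viability readout; nearly all actives have a fitted effect of over 65% in size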
# In short: as §1
# [11] = qHTS of pediatric cancer cell lines to identify multiple opportunities for drug repurposing: Confirmatory screen for Rh18 cells (AID 1347125); also: nearly all actives have a fitted effect of over 55% in size
# In short: as §1
# [12] = qHTS of pediatric cancer cell lines to identify multiple opportunities for drug repurposing: Confirmatory screen for OHS-50 cells (AID 1347128);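 also: compound exposure lasted 48 h at 37 degrees C; nearly all actives have a fitted effect of over 55% in size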
# In short: as §1
# [13] = qHTS of pediatric cancer cell lines to identify multiple opportunities for drug repurposing: Confirmatory screen for SK-N-SH cells (AID 1347129);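 also: cells exposed to compound for 48 h before viability read; nearly all actives have a fitted effect of over 60% in size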
# In short: as §1
# [14] = system: Zika virus NS2B-NS3 protease (unlinked complex); test: Primary screen GU Rhodamine qHTS for Zika virus inhibitors: Unlinked NS2B-NS3 protease assay (AID 1347159); also: nearly all actives have a fitted effect of over 60% in size
# In short: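 Noncovalent NS2B hydrophilic domain/NS3 protease complex (25 nM final) in 10 mM Tris-HCl pH 8.0, 0.01% Tween 20, preincubated 15 min with compounds (up to 114 microM), then 1.5 microM Rhodamine110 substrate. Fluorescence change over 15 min fitted to 4-parameter Hill.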
# Furin (Homo sapiens) = Furin (Homo sapiens) (UniProt P09958); test: Furin counterscreen qHTS for Zika virus inhibitors (AID 1347149); also: potency is read from the fitted curve at half-maximal effect; nearly all actives have a fitted effect of over 70% in size
# In short: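 Fluorogenic cleavage of BOC-RVRR-AMC (2 microM final, Km ~15 µM) was monitored (ex 340, em 450 nm) at 37C after 15 min RT preincubation of 5 nM furin with compounds in HEPES pH 7.0 buffer with CaCl2 and Triton X-100. Percent inhibition was fitted to a 4-parameter Hill curve.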
# [15] = system: Zika virus NS2B-NS3 protease (linked construct); test: Confirmatory screen NINDS AMC qHTS for Zika virus inhibitors (AID 1347152)
# In short: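 Linked NS2B-NS3 1 nM, Tris pH 8.0/0.01% Tween 20; cpd 15 min RT dark; + Nle-KRR-AMC 10 µM (Km 18.3 µM); read 0 and 15 min, 340/450 nm; %inh vs controls, 4-param Hill.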
# [16] = system: Zika virus NS2B-NS3 protease (unlinked complex); test: Confirmatory screen GU AMC qHTS for Zika virus inhibitors (AID 1347153); also: nearly all actives have a fitted effect of over 70% in size
# In short: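 Unlinked NS2B-NS3 complex (25 nM) in 10 mM Tris-HCl pH 8.0, 0.01% Tween 20 preincubated 15 min with compound, then 10 microM Bz-Nle-KRR-AMC (Km 18.3 µM). Fluorescence change over 15 min, normalized, Hill-fitted.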
# N-terminal Xaa-Pro-Lys N-methyltransferase 1 (Homo sapiens), sequence (Q9BV86 whole entry, looked up): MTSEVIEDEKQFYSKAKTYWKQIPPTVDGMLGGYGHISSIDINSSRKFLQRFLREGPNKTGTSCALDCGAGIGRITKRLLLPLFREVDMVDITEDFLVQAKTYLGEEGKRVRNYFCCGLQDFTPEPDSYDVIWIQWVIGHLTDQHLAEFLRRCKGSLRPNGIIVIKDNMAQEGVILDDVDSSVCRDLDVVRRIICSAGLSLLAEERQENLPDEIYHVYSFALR
# Furin (Homo sapiens), sequence (P09958 whole entry, looked up): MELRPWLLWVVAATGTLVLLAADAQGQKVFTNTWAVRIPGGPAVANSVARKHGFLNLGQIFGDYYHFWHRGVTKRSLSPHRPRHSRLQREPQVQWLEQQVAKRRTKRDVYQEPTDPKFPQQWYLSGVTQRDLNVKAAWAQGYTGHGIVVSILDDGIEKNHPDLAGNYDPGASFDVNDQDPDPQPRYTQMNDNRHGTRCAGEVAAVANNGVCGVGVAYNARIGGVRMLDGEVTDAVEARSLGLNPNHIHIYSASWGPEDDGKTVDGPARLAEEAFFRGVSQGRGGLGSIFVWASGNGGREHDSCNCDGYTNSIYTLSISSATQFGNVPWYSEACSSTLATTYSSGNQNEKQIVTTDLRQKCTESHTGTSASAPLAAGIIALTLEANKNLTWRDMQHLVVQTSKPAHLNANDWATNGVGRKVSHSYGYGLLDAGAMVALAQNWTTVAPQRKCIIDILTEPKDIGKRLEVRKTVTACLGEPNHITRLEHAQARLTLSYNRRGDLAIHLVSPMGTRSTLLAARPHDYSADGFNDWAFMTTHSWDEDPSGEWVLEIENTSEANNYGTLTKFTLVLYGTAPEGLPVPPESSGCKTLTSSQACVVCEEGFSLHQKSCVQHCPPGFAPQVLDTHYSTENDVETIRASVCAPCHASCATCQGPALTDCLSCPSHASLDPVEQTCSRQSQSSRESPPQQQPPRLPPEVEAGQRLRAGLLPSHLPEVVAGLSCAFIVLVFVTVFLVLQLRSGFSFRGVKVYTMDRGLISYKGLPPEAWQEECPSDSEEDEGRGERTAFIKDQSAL
compound,measurement,setting,value
CNCCCC1c2ccccc2C=Cc2ccccc21,Potency,[1],56.2 µM (active)
same,Potency,[2],26.7 µM (active)
CC1=C(CC(=O)O)c2cc(F)ccc2/C1=C\c1ccc(S(C)(=O)=O)cc1,Potency,[1],inactive
same,Potency,[2],inactive
same,Potency,[3],inactive
CC(CN(C)C)CN1c2ccccc2CCc2ccccc21 (centres undefined),Potency,[1],inactive
same,Potency,[2],inactive
same,Potency,[3],inactive
Nc1cc(=O)[nH]c(N)n1,Potency,[1],inactive
same,Potency,[2],inactive
same,Potency,[3],inactive
COC(=O)C1=C(C)NC(C)=C(C(=O)OC)C1c1ccccc1[N+](=O)[O-],Potency,[1],12.6 µM (active)
same,Potency,[2],inactive
same,Potency,[3],inactive
C[C@@H]1C[C@H]2[C@@H]3C[C@H](F)C4=CC(=O)C=C[C@]4(C)[C@@]3(F)[C@@H](O)C[C@]2(C)[C@@]1(O)C(=O)CO,Potency,[4],inactive
same,Potency,[5],23.3 µM (active)
same,Potency,[6],inactive
same,outcome,[7],inactive
same,outcome,[8],inactive
same,outcome,[9],inactive
same,Potency,[10],inactive
same,outcome,[11],inactive
same,outcome,[12],inactive
same,outcome,[13],inactive
same,Potency,[3],inactive
same,Potency,[14],inactive
CNCC(O)c1ccc(O)c(O)c1 (centres undefined),Potency,[1],inactive
same,Potency,[2],inactive
same,Potency,[3],inactive
NC1[C@H]2CN(c3nc4c(cc3F)c(=O)c(C(=O)O)cn4-c3ccc(F)cc3F)C[C@@H]12 (some centres undefined),Potency,[1],50.1 µM (active)
same,Potency,Furin (Homo sapiens),24.1 µM (active)
same,Potency,[2],23.8 µM (active)
same,Potency,[15],inactive
same,outcome,[16],inactive
same,Potency,[3],inactive
CN(C)CC[C@@H](c1ccc(Cl)cc1)c1ccccn1,Potency,[1],inactive
same,Potency,[2],inactive
same,Potency,[3],inactive
CC(CN1c2ccccc2Sc2ccccc21)N(C)C (centres undefined),Potency,[1],50.1 µM (active)
same,Potency,[2],inactive
same,Potency,[3],inactive
Cc1c(O)cccc1C(=O)N[C@@H](CSc1ccccc1)[C@H](O)CN1C[C@H]2CCCC[C@H]2C[C@H]1C(=O)NC(C)(C)C,Potency,[1],inactive
same,Potency,[2],inactive
same,Potency,[3],inactive
